According to PubChem BioAssay AID1159580 (chemical genetic matrix, 2015):
Hit rate of the full screen: of about 5,500 compounds, about 2,000 (36%) were called active. Another 18% or so got no clear call; they are omitted. Rule as the data show it: active = normalized growth mostly below about 0.91 (no sharp cut-off); inconclusive = no clear call, values can overlap the other calls; inactive = mostly above about 0.92. This is one part of the list.

Assay: chemical genetic growth profiling, strain panel (AID 1159580);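 also: tested at 20 µM; growth read once vehicle control cultures reached saturation at 30 °C; 1 = growth at the plate median or of vehicle wells; lower values mean less growth of the strain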
Conditions: growth OD
[1] = S. cerevisiae deletion strains, locus YAL040C, strain CLN3, active compounds read low
[2] = S. cerevisiae deletion strains, locus YCL061C, strain MRC1 (second series), active compounds read low
[3] = S. cerevisiae deletion strains, locus YDR363W, strain ESC2, active compounds read low
[4] = S. cerevisiae deletion strains, locus YER002W, strain NOP16, active compounds read low
[5] = S. cerevisiae deletion strains, locus YNL128W, strain TEP1, active compounds read low
[6] = S. cerevisiae deletion strains, locus YNL153C, strain GIM3, active compounds read low
[7] = S. cerevisiae deletion strains, locus YNL175C, strain NOP13, active compounds read low
[8] = S. cerevisiae deletion strains, locus YNL197C, strain WHI3, active compounds read low
[9] = S. cerevisiae deletion strains, locus YNL224C, strain SQS1, active compounds read low
[10] = S. cerevisiae deletion strains, locus YOR083W, strain WHI5 (second series), active compounds read low
[11] = S. cerevisiae deletion strains, locus YGR078C, strain PAC10, active compounds read low
[12] = S. cerevisiae deletion strains, locus YGR229C, strain SMI1, active compounds read low
[13] = S. cerevisiae deletion strains, locus YJR075W, strain HOC1, active compounds read low
[14] = S. cerevisiae deletion strains, locus YPL055C, strain LGE1, active compounds read low
[15] = S. cerevisiae deletion strains, locus YPL241C, strain CIN2, active compounds read low
[16] = S. cerevisiae deletion strains, locus YDL101C, strain DUN1, active compounds read low
[17] = S. cerevisiae deletion strains, locus YHR030C, strain SLT2, active compounds read low

Measured: normalized growth

CCCn1c(=O)c2[nH]c(-c3ccc(S(=O)(=O)O)cc3)nc2n(CCC)c1=O
inactive: [1] 0.994 | [2] 1.01 | [3] 0.958 | [4] 0.997 | [5] 1 | [6] 1.01 | [7] 0.985 | [8] 0.99 | [9] 1 | [10] 0.979

CC(C)CC(NP(=O)(O)O[C@@H]1O[C@@H](C)[C@H](O)[C@@H](O)[C@H]1O)C(=O)NC(Cc1c[nH]c2ccccc12)C(=O)O (some centres not stated)
inactive: [1] 1.01 | [2] 1.01 | [3] 1.01 | [4] 1 | [11] 1.02 | [12] 1.03 | [13] 1.03 | S. cerevisiae deletion strains, locus YMR307W, strain GAS1, active compounds read low 0.994 | [5] 0.993 | [6] 1.04 | [7] 0.998 | [8] 1 | [9] 0.997 | [10] 1.01 | [14] 1.02 | [15] 1.01

O=C1/C(=C/c2c(F)cccc2Cl)Cc2ccccc21
active: S. cerevisiae deletion strains, locus YLR113W, strain HOG1, active compounds read low 0.834
inactive: S. cerevisiae deletion strains, locus YAR019C, strain CDC15, active compounds read low 0.965 | S. cerevisiae deletion strains, locus YBL105C, strain PKC1, active compounds read low 0.965 | S. cerevisiae deletion strains, locus YBR135W, strain CKS1, active compounds read low 0.959 | S. cerevisiae deletion strains, locus YBR136W, strain MEC1, active compounds read low 0.962 | S. cerevisiae deletion strains, locus YBR160W, strain CDC28, active compounds read low 0.964 | S. cerevisiae deletion strains, locus YDL017W, strain CDC7, active compounds read low 0.963 | S. cerevisiae deletion strains, locus YDL028C, strain MPS1, active compounds read low 0.96 | [16] 0.96 | S. cerevisiae deletion strains, locus YDL108W, strain KIN28, active compounds read low 0.967 | S. cerevisiae deletion strains, locus YDL132W, strain cdc53, active compounds read low 0.96 | S. cerevisiae deletion strains, locus YDL214C, strain PRR2, active compounds read low 0.96 | S. cerevisiae deletion strains, locus YDR052C, strain DBF4, active compounds read low 0.977 | S. cerevisiae deletion strains, locus YDR054C, strain cdc34, active compounds read low 0.961 | S. cerevisiae deletion strains, locus YDR226W, strain ADK1, active compounds read low 0.967 | S. cerevisiae deletion strains, locus YDR477W, strain SNF1, active compounds read low 0.945 | S. cerevisiae deletion strains, locus YER123W, strain YCK3, active compounds read low 0.876 | S. cerevisiae deletion strains, locus YER133W, strain GLC7, active compounds read low 0.948 | S. cerevisiae deletion strains, locus YFL009W, strain cdc4, active compounds read low 0.961 | S. cerevisiae deletion strains, locus YFL029C, strain CAK1, active compounds read low 0.961 | S. cerevisiae deletion strains, locus YFR003C, strain YPI1, active compounds read low 0.962 | S. cerevisiae deletion strains, locus YFR019W, strain FAB1, active compounds read low 0.903 | S. cerevisiae deletion strains, locus YFR028C, strain CDC14, active compounds read low 0.96 | S. cerevisiae deletion strains, locus YGR040W, strain KSS1, active compounds read low 0.947 | S. cerevisiae deletion strains, locus YGR052W, strain FMP48, active compounds read low 0.974 | S. cerevisiae deletion strains, locus YGR092W, strain DBF2, active compounds read low 0.841 | [17] 0.882 | S. cerevisiae deletion strains, locus YHR079C, strain IRE1, active compounds read low 0.884 | S. cerevisiae deletion strains, locus YHR082C, strain KSP1, active compounds read low 0.916 | S. cerevisiae deletion strains, locus YHR205W, strain SCH9, active compounds read low 0.871 | S. cerevisiae deletion strains, locus YIL147C, strain SLN1, active compounds read low 0.963 | S. cerevisiae deletion strains, locus YJL095W, strain BCK1, active compounds read low 0.927 | S. cerevisiae deletion strains, locus YJL128C, strain PBS2, active compounds read low 0.929 | S. cerevisiae deletion strains, locus YJL157C, strain FAR1, active compounds read low 0.945 | S. cerevisiae deletion strains, locus YJR016C, strain ILV3, active compounds read low 0.965 | S. cerevisiae deletion strains, locus YJR066W, strain TOR1 (second series), active compounds read low 0.906 | S. cerevisiae deletion strains, locus YJR066W, strain TOR1, active compounds read low 0.892 | S. cerevisiae deletion strains, locus YKL048C, strain ELM1, active compounds read low 0.968 | S. cerevisiae deletion strains, locus YKL067W, strain YNK1, active compounds read low 0.961 | S. cerevisiae deletion strains, locus YKL101W, strain HSL1, active compounds read low 0.965 | S. cerevisiae deletion strains, locus YKL193C, strain SDS22, active compounds read low 0.961 | S. cerevisiae deletion strains, locus YKL203C, strain TOR2, active compounds read low 1.03 | S. cerevisiae deletion strains, locus YLR133W, strain CKI1, active compounds read low 0.955 | S. cerevisiae deletion strains, locus YLR403W, strain SFP1, active compounds read low 0.927 | S. cerevisiae deletion strains, locus YML070W, strain DAK1, active compounds read low 0.929 | S. cerevisiae deletion strains, locus YMR001C, strain CDC5, active compounds read low 0.961 | S. cerevisiae deletion strains, locus YMR205C, strain PFK2 (second series), active compounds read low 0.956 | S. cerevisiae deletion strains, locus YMR277W, strain FCP1, active compounds read low 0.963 | S. cerevisiae deletion strains, locus YNL006W, strain LST8, active compounds read low 0.97 | S. cerevisiae deletion strains, locus YNL020C, strain ARK1, active compounds read low 0.947 | S. cerevisiae deletion strains, locus YNL161W, strain CBK1, active compounds read low 0.965 | S. cerevisiae deletion strains, locus YNL183C, strain NPR1, active compounds read low 0.9 | S. cerevisiae deletion strains, locus YNL207W, strain RIO2, active compounds read low 0.965 | S. cerevisiae deletion strains, locus YNL222W, strain SSU72, active compounds read low 0.965 | S. cerevisiae deletion strains, locus YNL307C, strain MCK1 (second series), active compounds read low 0.885 | S. cerevisiae deletion strains, locus YOL078W, strain AVO1, active compounds read low 0.962 | S. cerevisiae deletion strains, locus YOL136C, strain PFK27, active compounds read low 0.92 | S. cerevisiae deletion strains, locus YOR061W, strain CKA2, active compounds read low 0.942 | S. cerevisiae deletion strains, locus YOR119C, strain RIO1, active compounds read low 0.952 | S. cerevisiae deletion strains, locus YOR231W, strain MKK1, active compounds read low 0.92 | S. cerevisiae deletion strains, locus YOR329C, strain SCD5, active compounds read low 0.963 | S. cerevisiae deletion strains, locus YPL031C, strain PHO85, active compounds read low 0.928 | S. cerevisiae deletion strains, locus YPL153C, strain RAD53, active compounds read low 0.947 | S. cerevisiae deletion strains, locus YPL204W, strain HRR25, active compounds read low 0.927 | S. cerevisiae deletion strains, locus YPL209C, strain IPL1, active compounds read low 0.968 | S. cerevisiae deletion strains, locus YPL256C, strain CLN2, active compounds read low 0.887 | S. cerevisiae deletion strains, locus YPR025C, strain CCL1, active compounds read low 0.957 | S. cerevisiae deletion strains, locus YPR106W, strain ISR1, active compounds read low 0.957 | S. cerevisiae deletion strains, locus YPR111W, strain DBF20, active compounds read low 0.957 | S. cerevisiae deletion strains, strain NNK1, active compounds read low 0.943 | S. cerevisiae deletion strains, strain TSCII, active compounds read low 0.962

O=C1NC(c2c(F)cccc2Cl)Nc2ccccc21 (configuration not stated)
inactive: S. cerevisiae deletion strains, locus YAL013W, strain DEP1, active compounds read low 1.01 | S. cerevisiae deletion strains, locus YBR229C, strain ROT2, active compounds read low 1.01 | S. cerevisiae deletion strains, locus YCL061C, strain MRC1, active compounds read low 1.03 | [16] 1.02 | S. cerevisiae deletion strains, locus YDL134C, strain PPH21, active compounds read low 1 | S. cerevisiae deletion strains, locus YDR150W, strain NUM1, active compounds read low 0.987 | S. cerevisiae deletion strains, locus YEL061C, strain CIN8, active compounds read low 1 | [11] 1.03 | [12] 0.988 | [17] 1 | S. cerevisiae deletion strains, locus YHR087W, strain rtc3, active compounds read low 1.02 | S. cerevisiae deletion strains, locus YJL187C, strain SWE1, active compounds read low 1 | S. cerevisiae deletion strains, locus YJR043C, strain POL32, active compounds read low 0.998 | [13] 0.998 | S. cerevisiae deletion strains, locus YKL190W, strain CNB1, active compounds read low 1.01 | S. cerevisiae deletion strains, locus YLR039C, strain RIC1, active compounds read low 0.94 | S. cerevisiae deletion strains, locus YLR058C, strain SHM2 (second series), active compounds read low 1.02 | S. cerevisiae deletion strains, locus YLR085C, strain ARP6, active compounds read low 0.984 | S. cerevisiae deletion strains, locus YLR262C, strain YPT6, active compounds read low 0.926 | S. cerevisiae deletion strains, locus YML094W, strain GIM5, active compounds read low 1.05 | S. cerevisiae deletion strains, locus YMR219W, strain ESC1, active compounds read low 1 | S. cerevisiae deletion strains, locus YMR263W, strain SAP30, active compounds read low 0.978 | [6] 1.01 | S. cerevisiae deletion strains, locus YNL298W, strain CLA4 (second series), active compounds read low 0.979 | S. cerevisiae deletion strains, locus YNL322C, strain KRE1, active compounds read low 1 | S. cerevisiae deletion strains, locus YNR030W, strain Alg12, active compounds read low 1.02 | [14] 1 | [15] 1.04 | S. cerevisiae deletion strains, locus YPR135W, strain CTF4, active compounds read low 1.06 | S. cerevisiae strains, strain wild type, active compounds read low 1.01
